Assay outcomes (PubChem BioAssay)
CYP2C9 inhib = human CYP2C9 inhibition; P11712; CYP2C9 Supersomes, luciferin-H conversion, luminescence; inhibition, % at 5 µM; hit rate 20% among 96,000;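 active = blocking of liver enzyme CYP2C9 beyond about 50% at 5 µM, limit read from the data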
sEH inhibitor = soluble epoxide hydrolase (human) inhibition. hit rate 0.34% among 91,000. inhibition, % at 2 µM. P34913. AID 707. recombinant human sEH enzymatic activity assay; in the data active = inhibition above about 80%
Target sequence (P34913 whole entry, looked up): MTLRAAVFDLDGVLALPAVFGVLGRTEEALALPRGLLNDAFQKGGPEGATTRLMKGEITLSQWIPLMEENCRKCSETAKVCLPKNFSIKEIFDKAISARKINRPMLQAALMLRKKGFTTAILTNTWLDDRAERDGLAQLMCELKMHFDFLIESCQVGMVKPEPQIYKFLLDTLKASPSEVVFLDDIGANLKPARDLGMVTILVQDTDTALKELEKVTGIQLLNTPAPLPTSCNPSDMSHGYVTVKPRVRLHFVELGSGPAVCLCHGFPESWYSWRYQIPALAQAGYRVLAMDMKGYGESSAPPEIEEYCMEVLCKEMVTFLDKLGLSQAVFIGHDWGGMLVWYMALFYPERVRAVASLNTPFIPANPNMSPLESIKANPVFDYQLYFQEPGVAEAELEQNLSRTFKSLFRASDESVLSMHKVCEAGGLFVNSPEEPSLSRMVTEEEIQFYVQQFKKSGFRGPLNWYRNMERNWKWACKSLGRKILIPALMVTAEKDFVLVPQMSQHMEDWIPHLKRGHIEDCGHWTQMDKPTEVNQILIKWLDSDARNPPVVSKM
sEH act = activators of human soluble epoxide hydrolase; P34913; purified human sEH enzymatic activity, activator screen; activation, % at 2 µM; hit rate 0.04% among 91,000; in the data active = activation above about 37%
CYP2C19 inhib = blocks human cytochrome P450 2C19; CYP2C19 Supersomes, luciferin-H EGE luminescence, 30 min; inhibition, % at 5 µM; hit rate 21% among 96,000; AID 778;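 active = CYP2C19 inhibition above a set limit at 5 µM in the primary screen, cut at about 50% in these data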
CYP2C19 act = cytochrome P450 2C19 (human) activation. activation factor at 5 µM. recombinant CYP2C19, luciferin-H EGE luminescence; stronger effect = higher value; 0 = fully inhibited enzyme, 1 = untreated enzyme. AID 1025. P33261. 96,000 tested, under 10 active;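 active = activation factor of at least 2 at 5 µM in the primary screen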
CYP2C9 activ = activators of human CYP2C9; recombinant CYP2C9, luciferin-H conversion, luminescence; stronger effect = higher value; factor 1 = untreated enzyme, 0 = blocked; hit rate 1.4% among 96,000; P11712; activation factor at 5 µM;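 active = activation factor of 2 or more for CYP2C9 at a 5 µM dose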
Large screens that a line does not name were inactive. Sampled rows, rich in hits. Any-hit rate of the full collection: about 27%.

CCOC(=O)C1CCCN(C(=O)c2ccc3c(c2)NC(=O)C(N2CCOCC2)S3)C1 (centres undefined)	none
Cc1ccc(/C=N/NC(=O)c2cccs2)cc1[N+](=O)[O-]	none
O=C(c1cc2sccc2n1Cc1ccc(F)cc1)N1CCCc2ccccc21	none (no result: CYP2C9 inhib, CYP2C19 inhib, CYP2C19 act, CYP2C9 activ)
COc1cc(OC)cc(C(=O)NC2CCN(CC(=O)Nc3cccc4ccccc34)CC2)c1	none (no result: CYP2C9 inhib, CYP2C19 inhib, CYP2C19 act, CYP2C9 activ)
CCOC(=O)c1c(NC(=O)CSc2nnc(Cc3ccccc3)o2)sc(C(C)=O)c1C	CYP2C9 inhib 52
COc1cccc(-n2c(SCC(N)=O)nc3c([nH]c4ccccc43)c2=O)c1	CYP2C9 inhib 52 (no result: sEH inhibitor, sEH act)
COC(=O)c1ccc(CSc2nc3ccccc3c(=O)n2-c2ccccc2)o1	CYP2C9 inhib 74
Cn1c(=O)c2cc(S(=O)(=O)N3CCC(c4ccccc4)CC3)ccc2n(C)c1=O	CYP2C9 inhib 68
C=CCn1c(=O)n2ncnc2c2c3c(sc21)CCCC3	none
CCOC(=O)Nc1ccc(S(=O)(=O)Nn2cnnc2)cc1	none
CCCOc1cc(C)c(Cl)cc1S(=O)(=O)N(CC)CC	none (no result: CYP2C9 inhib, CYP2C19 inhib, CYP2C19 act, CYP2C9 activ)
CCC(=O)N1N=C(c2ccc(NS(C)(=O)=O)cc2)CC1c1ccc(C)cc1 (centres undefined)	none
CC(CC#CCN1CCOCC1)OCCC#N (centres undefined)	none
CCOC(=O)C1CCN(S(=O)(=O)c2cc(Br)cc3c2N(C(C)=O)C(C)C3)CC1 (centres undefined)	CYP2C9 inhib 78.9, CYP2C19 inhib 93.3 (no result: sEH inhibitor, sEH act)
O=S(=O)(c1ccccc1)N1CCN(Cc2cccc(Cl)c2)CC1	CYP2C9 inhib 61, CYP2C19 inhib 70
CCCCOC(=O)CCc1nc2ccccc2[nH]c1=O	CYP2C19 inhib 73.4
O=C(CSc1nccn1-c1ccc(Cl)cc1)Nc1ccc2c(c1)OCO2	CYP2C9 inhib 54, CYP2C19 inhib 69
O=S(=O)(Nc1ccc(N2CCOCC2)nn1)c1ccccc1	none (no result: sEH inhibitor, sEH act)
Fc1ccc(CNc2ncnc3c2cnn3-c2ccccc2)cc1	CYP2C9 inhib 58
COc1ccc(S(=O)(=O)N2CCC(C)CC2)cc1Br	CYP2C19 inhib 70.9, CYP2C9 activ 2.9
CC(=NCc1ccco1)c1c(C)[nH]n(-c2nc3ccccc3s2)c1=O	none
CCCS(=O)(=O)N1CCc2cc(OC)c(OC)cc2C1	CYP2C19 inhib 55
COc1ccccc1OCc1nc(Cc2ccc(Cl)cc2)no1	CYP2C19 inhib 94
Cc1cc2ccccc2c(=O)n1CC(=O)NCC(=O)N1CCN(c2cccc(Cl)c2)CC1	none
O=C(O)c1ccccc1-c1ccccc1C(=O)NCc1ccco1	none
Cc1nc(CCNC(=O)COc2ccccc2)cs1	none
COc1cccc(CN2CCN(S(=O)(=O)c3ccc(Br)cc3)CC2)c1	CYP2C9 inhib 61, CYP2C19 inhib 86
CCN1C(=O)NC(c2cc(Br)ccc2OC)C(C(=O)OC)=C1C (centres undefined)	none (no result: CYP2C9 inhib, CYP2C19 inhib, CYP2C19 act, CYP2C9 activ)
Cc1cc(C)n(C(=O)CNC(=O)c2ccco2)n1	none
COc1ccccc1NC(=O)N1CCN(c2ccccc2F)CC1	CYP2C9 activ 2.4
Cn1c(O)c(C=NC(CC(N)=O)C(=O)O)c(=O)n(C)c1=O (centres undefined)	none
CC(C)(C)OC(=O)N1CCCC1C(=O)NC(Cc1ccccc1)C(=O)O (centres undefined)	none
Cc1ccc(Cl)cc1N1CCN(Cc2nnnn2C2CCCCC2)CC1	CYP2C9 inhib 58
CCOC(=O)N1CCN(C(=O)c2c(-c3ccccc3)noc2C)CC1	none (no result: sEH inhibitor, sEH act)
CCn1cc(C(=O)O)c(=O)c2cnc(N3CCN(C(=O)Nc4cccc5ccccc45)CC3)nc21	none (no result: sEH inhibitor, sEH act)
CCN1CCN(S(=O)(=O)c2ccc(OC)c(Br)c2)CC1	CYP2C19 inhib 72.2, CYP2C9 activ 2.6
COc1ccc(C2Nc3ccccc3C(=O)N2Cc2ccco2)cc1CN1C(=O)c2ccccc2C1=O (centres undefined)	CYP2C9 inhib 84.8, CYP2C19 inhib 74.0 (no result: sEH inhibitor, sEH act)
Cc1noc(/C=C/N(C)C)c1S(=O)(=O)N1CCCC(C(=O)NCc2cccs2)C1 (centres undefined)	CYP2C9 inhib 68
CN(C)S(=O)(=O)N(Cc1ccc(Br)cc1)c1ccccc1	CYP2C19 inhib 86
CCCCCc1nc2ccccc2c(=O)n1N	CYP2C19 inhib 59.7
CCc1nnc(NS(=O)(=O)c2ccc(NC(=S)NC(=O)/C=C/c3ccc(C(C)C)cc3)cc2)s1	CYP2C9 inhib 77
Clc1cccc(Cl)c1Cn1cnc2c(NCc3ccco3)ncnc21	none
CCn1c(SCc2nc(-c3cccs3)no2)nnc1-c1c[nH]c2ccccc12	CYP2C9 inhib 57
c1ccc(CNc2ncnc3c2cnn3-c2ccccc2)cc1	CYP2C9 inhib 54
COc1ccc(-n2c(SCC(N)=O)nc3nc4c(cc3c2=O)COC(C)(C)C4)cc1	none
Cc1cc(C)c(S(=O)(=O)NCCC2CCCN2C)c(C)c1 (centres undefined)	none
CC(=O)c1c(C)nn(CCC(=O)O)c1C	none
CCCCNC(=O)C(Cc1ccccc1)NS(=O)(=O)c1ccc2c(c1)c(=O)n(C)c(=O)n2C (centres undefined)	none
COc1ccccc1-c1cc(C(=O)Nc2cc(C)on2)no1	none
Cc1ccc(S(=O)(=O)c2c(C)cc(C)nc2Oc2cccc(C(F)(F)F)c2)cc1	CYP2C19 inhib 59.0
COc1cc([N+](=O)[O-])ccc1NC(=O)CCCOc1ccccc1	CYP2C19 inhib 63.6
O=C(Nc1nc2ccc(S(=O)(=O)N3CCCCC3)cc2s1)c1cccnc1	none
COc1ccc(NC(=O)C(CC(C)C)NC(=O)c2ccccc2C)cn1 (centres undefined)	CYP2C9 inhib 51.6, CYP2C19 inhib 53.9
CCOC(=O)c1sc(=S)n(-c2ccccc2OC)c1N	CYP2C9 inhib 56 (no result: sEH inhibitor, sEH act)
COc1ccc(Br)cc1-c1noc(-c2ccncc2)n1	none
O=C1c2ccccc2C(Nc2ccc3nc(-c4cccnc4)[nH]c3c2)N1Cc1ccco1 (centres undefined)	CYP2C9 inhib 93.1 (no result: sEH inhibitor, sEH act)
COc1ccc(C(=O)Cn2nnc(-c3ccccc3F)n2)cc1	CYP2C19 inhib 55
CC(=O)Nc1cccc(-c2nc3ccc(NC(C)=O)cc3[nH]2)c1	none
Cc1cc(CN2CCOCC2)c(O)c(C2(C)CCCCC2)c1	none
COc1ccc(CCNC(=O)Cn2nnc(-c3cccc(OC)c3OC)n2)cc1OC	none
Cc1sc2nc(SCC(=O)NCc3ccco3)n(CCc3ccccc3)c(=O)c2c1C	CYP2C9 inhib 65
Cc1[nH]nc2c1C(Cc1ccccc1)C(C#N)=C(N)O2 (centres undefined)	CYP2C19 inhib 66
C/C(=N/Nc1nc(-c2ccc(Cl)cc2)cs1)c1cccs1	none
N#Cc1c(N2C(=O)C3C4C=CC(C4)C3C2=O)sc2c1CCC2 (centres undefined)	CYP2C19 inhib 64
Cc1cc(C)c2c(=O)[nH]c(=O)n(Cc3ccccc3)c2n1	none
